EP2 mod – EP2 receptor (human) modulation | P43116 | EP2-expressing cells, cAMP HTRF FRET, PGE2 co-stimulation | induction, % at 25 µM | 260,000 tested, 0.83% active;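 active = compounds whose cAMP rise, as percent of the full-agonist control response, exceeds 60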;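 note: rat C6 glioma line stably carrying human EP2 under a CMV promoter; the protocol text gives 20 µM as final concentration; 100% = response of wells given 1 µM PGE2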
Target sequence (P43116 whole entry, looked up): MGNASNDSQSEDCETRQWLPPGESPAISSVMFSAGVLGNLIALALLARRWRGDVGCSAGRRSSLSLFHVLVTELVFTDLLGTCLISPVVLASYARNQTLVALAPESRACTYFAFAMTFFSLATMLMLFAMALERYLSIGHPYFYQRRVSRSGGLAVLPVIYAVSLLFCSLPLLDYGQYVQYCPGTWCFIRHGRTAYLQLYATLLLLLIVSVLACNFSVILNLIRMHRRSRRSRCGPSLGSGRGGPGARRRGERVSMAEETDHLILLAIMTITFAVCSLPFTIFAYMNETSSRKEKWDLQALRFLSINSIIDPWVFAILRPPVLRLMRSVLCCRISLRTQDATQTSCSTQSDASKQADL
Efa HMGR inh – inhibitors of class II HMG-CoA reductase from Enterococcus faecalis; purified E. faecalis HMGR, NADPH absorbance 340 nm kinetic; 190,000 tested, 0.41% active; inhibition, % at 10 µM;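 active = inhibition above a set limit, the median over all tested compounds plus 3 SD, cut at about 9.5% in these data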;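 note: enzyme runs in reverse so mevalonate oxidation gives rising NADPH absorbance; 0% = complete reaction with DMSO and 100% = background rate lacking mevalonate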
Furin inhibitor – inhibitors of human furin; P09958; purified furin, fluorogenic substrate cleavage; inhibition, % at 20 µM or 30 µM; 220,000 tested, 0.061% active; in the data active = inhibition above about 25%
PGE2 EP2 inh – inhibitors of human EP2 prostaglandin E2 receptor | P43116 | C6 glioma cells expressing human EP2, cAMP TR-FRET; cells stimulated with saturating PGE2 | inhibition, % at 25 µM | 260,000 tested, 0.52% active | AID 1422;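 active = percent inhibition above 40 after rounding to a whole number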;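 note: rat C6 glioma host cells with rolipram phosphodiesterase inhibitor present; the protocol text gives 20 µM as final concentration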
m-calpain inh – blocks pig calpain II enzyme activity | purified calpain II, fluorogenic peptide substrate, 30 min | 220,000 tested, 0.37% active | inhibition, % at 16 µM;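 active = inhibition above about 50%, limit read from the data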
Starred values were filed as active, the others as inactive; ! = repeats disagree. This is a sample that favours compounds with a hit; in the whole collection about 1.9% have one here.

How did COC(=O)c1ccc(Nc2cc(=O)[nH]c(=O)[nH]2)cc1 do in these assays?
EP2 mod: -23; PGE2 EP2 inh: 12

What do the screens show for `CC(C)=CCc1c2c(c3occ(-c4ccc(O)cc4)c(=O)c3c1O)C=CC(C)(C)O2`?
EP2 mod: 37; Efa HMGR inh: -4; Furin inhibitor: -12; PGE2 EP2 inh: 12; m-calpain inh: 14

Results for O=C(NNC(=O)C1CCN(S(=O)(=O)c2ccc(Cl)cc2)CC1)c1ccncc1 ?
EP2 mod: 10; Efa HMGR inh: 13*; Furin inhibitor: -26; PGE2 EP2 inh: 6; m-calpain inh: -35

Results for CC(C)c1ccc(C2C(C#N)=C(N)C(C#N)(C#N)C3=CCN(C(C)C)CC32)cc1 (stereo not drawn) ?
EP2 mod: -11; PGE2 EP2 inh: 7

How did COc1ccc(C2=CC3=C(Br)C(=O)C(C)(O)C(=O)C3=CO2)cc1 (stereo not drawn) do in these assays?
EP2 mod: -29; Furin inhibitor: -22; PGE2 EP2 inh: 134*; m-calpain inh: -32

How did O=C(Cc1cccs1)Nc1cccc(-c2nc3cc4ccccc4cc3[nH]2)c1 do in these assays?
EP2 mod: -78; Efa HMGR inh: -4; Furin inhibitor: -15; PGE2 EP2 inh: 117*; m-calpain inh: -304

How did Cc1cccc(Nc2ncccc2C(=O)NCc2cccs2)c1C do in these assays?
EP2 mod: -9; Efa HMGR inh: -6; Furin inhibitor: -22; PGE2 EP2 inh: 13; m-calpain inh: 54*

How did CN1CCN(c2ccncc2S(=O)(=O)N2CCN(C)CC2)CC1 do in these assays?
EP2 mod: -20; PGE2 EP2 inh: 11

What do the screens show for `Cc1ccc(NC(=O)CSc2nnc(C3CCCCC3)n2C)c(C)c1`?
EP2 mod: 6; PGE2 EP2 inh: 8

What do the screens show for `CCCCCCCCOC(=O)C1=C(C)Nc2nnnn2C1c1cccs1` (stereo not drawn)?
EP2 mod: 66*; Efa HMGR inh: 1; Furin inhibitor: -5; PGE2 EP2 inh: 3; m-calpain inh: 50*

How did Cc1ccc2c(c1)cc(CN(Cc1ccc3c(c1)OCO3)C(=O)c1ccco1)c1nnnn12 do in these assays?
EP2 mod: 8; PGE2 EP2 inh: 16

Results for Cc1cccc2cc(C#N)c(N3CCC(C)CC3)nc12 ?
EP2 mod: 77*; PGE2 EP2 inh: 12

Results for COc1ccc(N(C)S(=O)(=O)c2cccc(C(=O)NCC3CCCCC3)c2)cc1 ?
EP2 mod: -32; Efa HMGR inh: 1; Furin inhibitor: -11; PGE2 EP2 inh: 5; m-calpain inh: 55*

What do the screens show for `Cc1ccc2cc(C#N)c(SCC(=O)NNC(=O)Cc3ccccc3)nc2c1`?
EP2 mod: 50; Efa HMGR inh: 1; Furin inhibitor: -16; PGE2 EP2 inh: 31; m-calpain inh: 59*

How did Oc1c(CN2CCN(c3ccccc3)CC2)cc(Br)c2cccnc12 do in these assays?
EP2 mod: 15; Furin inhibitor: -24; PGE2 EP2 inh: 41*!; m-calpain inh: -6

Results for COc1ccc(C(=O)Nc2nc(-c3cccs3)cs2)cc1 ?
EP2 mod: -22; Efa HMGR inh: -3; Furin inhibitor: -9; PGE2 EP2 inh: 43*; m-calpain inh: 33

What do the screens show for `COC(=O)N1N=C(c2ccccc2)CC1(O)C(F)(F)F` (stereo not drawn)?
EP2 mod: -18; Efa HMGR inh: -4; Furin inhibitor: -20; PGE2 EP2 inh: 12; m-calpain inh: -13

How did O=C1C(SCCO)=C(SCCO)C(=O)c2ccccc21 do in these assays?
EP2 mod: -60; PGE2 EP2 inh: 43*

How did COc1ccccc1-c1cc(C(F)(F)F)nc(S(=O)(=O)CCCC(=O)N2CCOCC2)n1 do in these assays?
EP2 mod: 17; Efa HMGR inh: 0; Furin inhibitor: -24; PGE2 EP2 inh: 13; m-calpain inh: -110

How did Cc1nn(CC(=O)N(Cc2cccnc2)C2CC2)c(=O)c2cc3occc3n12 do in these assays?
EP2 mod: -13

What do the screens show for `O=C(c1ccc(-c2ccccc2)cc1)N1CCC(C(=O)N2CCCC2)CC1`?
EP2 mod: -17; Efa HMGR inh: 0; Furin inhibitor: -14; PGE2 EP2 inh: 13; m-calpain inh: -37

Results for COc1cccc(-c2cnc(NCc3cc(Cl)ccc3O)n2C)c1 ?
EP2 mod: -21; Efa HMGR inh: -2; Furin inhibitor: -29; PGE2 EP2 inh: 9; m-calpain inh: 55*

Results for Cn1c(=O)n(C)c2cc(CN3C[C@@H]4CCCN4C[C@@H]3Cc3ccccc3)ccc21 ?
EP2 mod: -14; PGE2 EP2 inh: 11

What do the screens show for `CC(C)N(CCC(=O)c1ccc2ccccc2c1)Cc1ccccc1`?
EP2 mod: -11; PGE2 EP2 inh: 76*
